Experimental findings from PubChem BioAssay (NCATS) are described below.

Results filed as inconclusive are left out. Activity calls are given as the source filed them. Unless noted, calls follow the shape of the dose curve; as a rule, active = well fitted curve in the direction sought with a large enough effect; inconclusive = small, poorly fitted or top-dose-only effect, or another doubt; inactive = no such curve, though single readings can be large; an effect the other way counts as inactive or inconclusive.

Test [1] addresses Metallo-beta-lactamase type 2 (Klebsiella pneumoniae) (UniProt C7C422). The experiment in a line: qHTS to identify inhibitors of the New Delhi Metallo-beta-lactamase (NDM): assay validation screen against the NCATS LOPAC Collection (AID 1794843). Also: % is scaled to controls: 0 for no effect and ±100 for the full control effect. An outline of the steps:
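Absorbance at 485 nm from nitrocefin turnover (50 uM solution added), read at plateau, gives the read-out. Compounds in DMSO were incubated first with 2 nM final NDM-1 in pH 7.0 HEPES buffer containing 1 uM ZnSO4 and 0.01% Tween20.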

The target of test [2] is Glutathione peroxidase 1 (Homo sapiens) (UniProt P07203). In words: Primary qHTS Assay for Inhibitors of Recombinant Selenoprotein Glutathione Peroxidase 1 (GPX1) (AID 1845191). Also: nearly all actives have a fitted effect of over 65% in size. As to activity, negative = inhibition: % is scaled to controls: 0 for no effect and ±100 for the full control effect. An outline of the steps:
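NADPH consumption tracked by fluorescence at 340/450 nm between t=0 and t=15 min, room temperature. Final mix: 10 nM GPX1, 100 nM glutathione reductase, 1 mM GSH, 0.5 mM NADPH, 0.5 mM cumene hydroperoxide, 0.01% BSA; 30 min compound–enzyme preincubation.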
(Quantitative high-throughput screening tests each substance at several concentrations.)

In test [3] the target is Phospholipid hydroperoxide glutathione peroxidase GPX4 (Homo sapiens) (UniProt P36969). The experiment in a line: Primary qHTS Assay for Inhibitors of Recombinant Selenoprotein Glutathione Peroxidase 4 (GPX4) (AID 1845192). Also: nearly all actives have a fitted effect of over 65% in size. The conditions noted are these: outcome: dose series up to 50 µM unless noted. The gist of the method: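 NADPH consumption followed by fluorescence at 340/450 nm, t=0 and after 15 min at room temperature. Reaction started with cumene hydroperoxide (0.5 mM final) after 30 min compound–GPX4 preincubation; final 200 nM GPX4, 100 nM GR, 1 mM GSH, 0.5 mM NADPH.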
Sequence of Phospholipid hydroperoxide glutathione peroxidase GPX4 (Homo sapiens) (P36969 whole entry, looked up): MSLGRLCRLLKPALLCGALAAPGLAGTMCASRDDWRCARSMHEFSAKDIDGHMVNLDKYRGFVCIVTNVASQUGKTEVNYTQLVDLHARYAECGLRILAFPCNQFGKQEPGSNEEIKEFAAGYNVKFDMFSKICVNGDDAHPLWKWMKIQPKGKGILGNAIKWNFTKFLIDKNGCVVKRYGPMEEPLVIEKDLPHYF

Test [4] can be described thus: qHTS drug screen for cell cycle checkpoint inhibitors in PARPi-resistant BRCA-mutant ovarian cancer cell lines. (AID 1963452; calls by dose curve). Particulars: PEO1/OlaR viability, CellTiter-Glo luminescence, 96 h, stronger effect = lower value. An outline of the steps:
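PEO1, PEO4 and PEO1/OlaR ovarian cancer cells, 600 per well, exposed 96 h at 37C to a dilution series. Viability read by CellTiter-Glo luminescence, normalized to DMSO and empty wells; activity summarized as Z-AUC.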

Test [5] is described as follows: qHTS profiling for inhibitors of Plasmodium falciparum proliferation (AID 504749). Also: potency is read from the fitted curve at half-maximal effect.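 As to activity, negative = inhibition: 0% = DMSO vehicle and full inhibition = artemisinin control.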 As to all read-outs here: nearly all actives have a fitted effect of over 60% in size. Particulars: P. falciparum in erythrocytes, SYBR Green DNA, 72 h; for activity, negative = inhibition: at 28.7 µM (top of the series). The gist of the method:
(§1)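 SYBR Green fluorescence of parasite DNA, read after lysis and overnight dark incubation, measured growth over 72 h in erythrocyte culture at 0.3% parasitemia and 2.5% hematocrit. Data normalised to DMSO and 0.29 uM artemisinin, with plate-drift correction.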

Test [6] concerns 3D7. Described as above. The conditions noted are these: P. falciparum in erythrocytes, SYBR Green DNA, 72 h; series mostly up to 28.7 µM. The gist of the method: as §1
Test [7] relates to 7G8. The description is as above. Particulars: P. falciparum in erythrocytes, SYBR Green DNA, 72 h; series mostly up to 28.7 µM. An outline of the steps: as §1
For test [8], the system named is AA1029. The test is described as above. Particulars: P. falciparum in erythrocytes, SYBR Green DNA, 72 h; series mostly up to 28.7 µM. The gist of the method:
as §1

The test system of test [9] is AS120. The description is as above. The conditions noted are these: P. falciparum in erythrocytes, SYBR Green DNA, 72 h; series mostly up to 28.7 µM. An outline of the steps: as §1
The test system of test [10] is ATS189. Described as above. The conditions noted are these: P. falciparum in erythrocytes, SYBR Green DNA, 72 h; series mostly up to 28.7 µM. The gist of the method: as §1
In test [11] the test system is ATS95. Described as above. Particulars: P. falciparum in erythrocytes, SYBR Green DNA, 72 h; series mostly up to 28.7 µM. An outline of the steps: as §1
Test [12] has as its system C2A. The description is as above. The conditions noted are these: P. falciparum in erythrocytes, SYBR Green DNA, 72 h; series mostly up to 28.7 µM. The gist of the method: as §1
Test [13] deals with CP185. Described as above. Particulars: P. falciparum in erythrocytes, SYBR Green DNA, 72 h; series mostly up to 28.7 µM. The gist of the method: as §1
In test [14] the test system is CP191. The description is as above. Particulars: P. falciparum in erythrocytes, SYBR Green DNA, 72 h; series mostly up to 28.7 µM. An outline of the steps:
as §1

Test [15] has as its system CP194. The description is as above. The conditions noted are these: P. falciparum in erythrocytes, SYBR Green DNA, 72 h; series mostly up to 28.7 µM. An outline of the steps: as §1
In test [16] the test system is CP192. The description is as above. Particulars: P. falciparum in erythrocytes, SYBR Green DNA, 72 h; series mostly up to 28.7 µM. The gist of the method:
as §1

Setting [17] is: measured here: PEO1 parental Z-AUC.

Sequence of Glutathione peroxidase 1 (Homo sapiens) (P07203 whole entry, looked up): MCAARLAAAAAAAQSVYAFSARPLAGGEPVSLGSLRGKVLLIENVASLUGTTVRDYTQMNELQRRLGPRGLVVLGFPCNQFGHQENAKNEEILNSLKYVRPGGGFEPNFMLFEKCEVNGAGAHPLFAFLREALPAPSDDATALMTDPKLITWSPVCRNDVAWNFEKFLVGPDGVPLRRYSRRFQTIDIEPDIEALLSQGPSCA
Sequence of Metallo-beta-lactamase type 2 (Klebsiella pneumoniae) (C7C422 whole entry, looked up): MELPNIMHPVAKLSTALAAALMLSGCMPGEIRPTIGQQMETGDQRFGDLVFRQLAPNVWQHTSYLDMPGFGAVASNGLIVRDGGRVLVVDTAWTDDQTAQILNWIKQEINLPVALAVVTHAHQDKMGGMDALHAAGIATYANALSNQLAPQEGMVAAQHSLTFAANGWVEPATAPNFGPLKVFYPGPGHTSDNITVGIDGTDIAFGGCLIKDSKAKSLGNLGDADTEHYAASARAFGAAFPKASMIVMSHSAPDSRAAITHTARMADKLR

As to `CC(=O)[C@]1(O)Cc2c(O)c3c(c(O)c2[C@@H](O[C@H]2C[C@H](N)[C@H](O)[C@H](C)O2)C1)C(=O)c1ccccc1C3=O`, the Potency entry in [1] and in test [2] was “inactive” throughout. Also, the result in [3] was inactive. Also, the Z-AUC was -0.489 (inactive) in [4], -0.953 in test [4] (setting [17]) and -0.26 in test [4] (measured here: PEO4 Z-AUC). The Potency in test [5] (parasite line A) was 3.55 µM (active); in test [5] (parasite line B), 11.2 µM (active); in [6], 2.82 µM (active); in [7], 1.41 µM (active); in [8] it was 3.55 µM (active); in [9], 3.16 µM (active). For the same molecule, the Potency is 5.62 µM (active) in test [10]; 5.01 µM (active) in test [11]; 6.31 µM (active) in [12]; 11.2 µM (active) in test [13]; 3.16 µM (active) in test [14]; 15.1 µM (active) in test [15].
Take `Nc1ncn([C@@H]2O[C@H](CO)[C@@H](O)[C@H]2O)c(=O)n1`: the Potency entry in [1], in [2], in [6], in test [7], in test [8] and in [9] was “inactive” throughout. Further, the Potency entry in test [10], in test [11], in test [12], in test [13], in test [14] and in test [16] was “inactive” in each case. Besides, the Potency entry in test [15] is “inactive”. In addition, the result in [3] was inactive. Also, the Z-AUC in test [4] is 1.1 (inactive); in [4] (setting [17]), 0.0153; in test [4] (measured here: PEO4 Z-AUC), -0.332. For the same molecule, the results for the activity, negative = inhibition in test [5] (parasite line A) and in test [5] (parasite line B) were -1.52% (inactive) and 6.7% (inactive), respectively.
In the case of `C[C@]12CC[C@@H]3c4ccc(O)cc4C[C@@H](CCCCCCCCCS(=O)CCCC(F)(F)C(F)(F)F)[C@H]3[C@@H]1CC[C@@H]2O` (stereo partly specified), the Potency result in [1] and in test [2] was “inactive” each time.
In the case of `C[N+](C)(C)CCCCCCCCCC[N+](C)(C)C`, the Potency result in test [1] and in [2] was “inactive” in each case. The outcome in test [3] was inactive. The Potency in test [5] (parasite line A) was 3.98 µM (active); in [5] (parasite line B) it was 1.58 µM (active); in test [6] it was 5.62 µM (active); in test [7], 5.01 µM (active); in [8] it was 5.62 µM (active); in test [9], 3.16 µM (active). The Potency is 4.47 µM (active) in [10]; 3.16 µM (active) in [11]; 5.62 µM (active) in [12]; 4.47 µM (active) in test [13]; 3.55 µM (active) in test [14]; 1.9 µM (active) in test [16]. The Potency in test [15] was 2.13 µM (active).
In the case of `N[C@@H](COP(=O)(O)O)C(=O)O`, the Potency result in [1] and in test [2] was “inactive” each time. Besides, the result in test [3] was inactive.
For `CN(C)[C@@H]1C(=O)C(C(N)=O)=C(O)[C@@]2(O)C(=O)C3=C(O)c4c(O)ccc(Cl)c4[C@@H](O)[C@H]3C[C@@H]12`, the Potency entry in [1] and in test [2] was “inactive” throughout.
Regarding `Cc1cc(C)c(/C=C2\C(=O)Nc3ccccc32)[nH]1`, the Potency entry in test [1], in test [2], in test [6], in [7], in test [8] and in test [9] was “inactive” throughout. In addition, the Potency result in [10], in test [11], in test [12], in test [13], in [14] and in test [16] was “inactive” throughout. Besides, the Potency result in [15] was “inactive”. Further, the result in test [3] was inactive. The Z-AUC in test [4] was 0.918 (inactive); in [4] (setting [17]), 0.596; in test [4] (measured here: PEO4 Z-AUC), 0.161. In addition, the activity, negative = inhibition in [5] (parasite line A) was 2.71% (inactive); in [5] (parasite line B) it was 10.1% (inactive).
Turning to `CC(=O)OC(C)C[N+](C)(C)C` (stereo unspecified), the Potency result in test [1] was “inactive”.
Turning to `CN1C(=O)CC[C@H]1c1cccnc1`, the Potency result in test [1] and in [2] was “inactive” each time. Besides, the result in [3] was inactive.
Take `Cc1cccc(C)c1NC(=O)C(C)N` (stereo unspecified): the Potency result in [1] and in test [2] was “inactive” in each case. Further, the outcome in test [3] was inactive.
In the case of `C[C@@H](O)[C@H]1C(=O)N2C(C(=O)O)=C(SCCN=CN)C[C@H]12`, the Potency result in test [1] and in test [2] was “inactive” in each case. In addition, the outcome in test [3] was inactive.
In the case of `C[C@]12CCC(=O)C=C1CC[C@@H]1[C@@H]2C(=O)C[C@@]2(C)[C@H]1CC[C@]2(O)C(=O)CO`, the Potency result in test [1] and in test [2] was “inactive” throughout. Further, in test [3], the result was inactive.
`CCOC(=O)C1=C(C)NC(C)=C(C(=O)OC)C1c1cccc(Cl)c1Cl` (stereo unspecified): the Potency result in test [1], in [2], in test [6], in [8], in [9] and in [10] was “inactive” in each case. In addition, the Potency entry in test [11], in test [12], in test [13], in test [14] and in [16] was “inactive” throughout. In test [3], the result was inactive. In addition, the activity, negative = inhibition in [5] (parasite line A) was -7.27% (inactive); in [5] (parasite line B), -5.02% (inactive).
